Laboratory results as given in PubChem BioAssay (NCI).
This is part of a sample that, as a whole, favours compounds with a hit. Of some 79,000 tested, about 15% had one in any assay. Rule as the data show it: active = growth inhibition above about 70%; inactive = the rest.

Assays:
[1] = NCI Yeast Anticancer Drug Screen. Data for the rad50 strain (AID 155);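 also: 0% = growth of vehicle-only cultures of the same strain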; conditions: S. cerevisiae rad50 strain growth inhibition; at 50.0 µM; stronger effect = higher value
In short: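 Relative growth inhibition (compound vs vehicle) was measured in yeast with a defined repair-gene alteration.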

[2] = NCI Yeast Anticancer Drug Screen. Data for the mec2-1 strain (AID 157); conditions: S. cerevisiae mec2-1 strain, at 50.0 µM, stronger effect = higher value
In short: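 Vehicle-treated cultures served as reference for growth inhibition of compound-exposed mec2-1 yeast.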

[3] = NCI Yeast Anticancer Drug Screen. Data for the sgs1 mgt1 strain (AID 161);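 also: 0% = growth of cultures given vehicle only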; conditions: S. cerevisiae sgs1 mgt1 strain, at 50.0 µM, stronger effect = higher value
In short: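 Mutant yeast exposed to compound; growth scored against vehicle-only wells.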

[4] = NCI Yeast Anticancer Drug Screen. Data for the cln2 rad14 strain (AID 165);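 also: 0% = growth equal to vehicle treated cultures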; conditions: S. cerevisiae cln2 rad14 strain, at 50.0 µM, stronger effect = higher value
In short: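 Each compound was tested on cln2 rad14 yeast. Inhibition of growth was calculated against vehicle-exposed controls.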

[5] = NCI Yeast Anticancer Drug Screen. Data for the bub3 strain (AID 167); conditions: S. cerevisiae bub3 mutant strain, at 50.0 µM, stronger effect = higher value
In short: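 Screening used yeast with an engineered genetic alteration affecting cell cycle control. Compound-exposed cultures were compared with vehicle cultures, and reduced growth was taken as inhibition.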

[6] = NCI Yeast Anticancer Drug Screen. Data for the mlh1 rad18 strain (AID 175); conditions: S. cerevisiae mlh1 rad18 strain growth inhibition; at 50.0 µM; stronger effect = higher value
In short: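 Vehicle-treated cultures served as the reference for growth inhibition in a yeast strain carrying DNA damage repair alterations exposed to each compound.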

Measured: growth inhibition

COC(=O)CCc1nc2ccccc2c(=O)[nH]1
inactive: [1] 6.45% | [2] 1.05% | [3] -6.05% | [4] -35.8% | [5] -14.9% | [6] -12.4%

Nc1ccnc(Cl)n1
inactive: [1] -2.45% | [2] -6.05% | [3] -13.2% | [4] 0.4% | [5] 0.4% | [6] -0.95%

Cc1oc2nc(N(C)C)nc(NN)c2c1C
inactive: [1] 10.1% | [2] 5.55% | [3] -4.55% | [4] -0.75% | [5] 10.2% | [6] -13.8%

CN(N=Nc1ccc(C#N)cc1)C(C)(C)C
inactive: [1] 3.3% | [2] -5.3% | [3] 6.5% | [4] -5.85% | [5] -2.35% | [6] 5.55%

CCCCNc1nc2nc[nH]c2c(=O)[nH]1
inactive: [1] -5.45% | [2] -6.3% | [3] -13.2% | [4] -2.25% | [5] -29.1% | [6] -48%

COc1ccc(C2c3cc4c(cc3OC3(N5CCCC5)CCCC23)OCO4)c(OC)c1 (configuration not stated)
inactive: [1] 0.85% | [2] -6.8% | [3] -1.5% | [4] 14.2% | [5] 15.2% | [6] 11.6%

NC(=O)c1cc2ccccc2c2ccccc12
inactive: [1] 0.65% | [2] -23.8% | [3] -15.6% | [4] -33.3% | [5] -1% | [6] -3.85%

CC1CC2=C(C1)C(C1(C)C(=O)CC3C(C1=O)C3(C)C)C(C)C2=O (configuration not stated)
inactive: [1] 2.3% | [2] -24.6% | [3] 5.5% | [4] 3.3% | [5] 4.6% | [6] -44.6%

O=C1C2CCOC2N=C2CCCN12 (configuration not stated)
inactive: [1] -1.85% | [2] 5.55% | [3] -3.55% | [4] 1.65% | [5] -5.3% | [6] -11.1%

CCOC(=O)c1[nH]cnc1N
inactive: [1] -17.1% | [2] 11.1% | [3] -2.55% | [4] -46.1% | [5] 1.15% | [6] -3.65%

NC1C(=O)Nc2ccccc21 (configuration not stated)
inactive: [1] 1.85% | [2] 5.95% | [3] -5.75% | [4] -1.05% | [5] 8.35% | [6] 4.95%

O=S(=O)(O)C(Nc1ccc(Cl)cc1)c1ccccc1 (configuration not stated)
inactive: [1] 0.15% | [2] 6.2% | [3] 4.6% | [4] 12.5% | [5] 11.2% | [6] 10.3%

O=c1oc2ccccc2c2c1cnn2-c1ccccc1
inactive: [1] -12.7% | [2] -4% | [3] -7.85% | [4] -5.9% | [5] -21.7% | [6] -4.45%

COc1cc(C2c3cc4c(cc3OC(N3CCCCC3)C2C)OCO4)cc(OC)c1OC (configuration not stated)
inactive: [1] -13.4% | [2] -20.1% | [3] -18.1% | [4] 0.15% | [5] -23.6% | [6] -12.6%

COC(=O)C1C(=O)C=C(C)C(C(=O)OC)C1c1ccccc1 (configuration not stated)
inactive: [1] 7.7% | [2] -4.2% | [3] 6.15% | [4] -5.85% | [5] 12.5% | [6] 0.25%

NC(=O)N/N=C/c1ccc2oc3ccccc3c2c1
inactive: [1] 40.2% | [2] 19.1% | [3] 18.4% | [4] 16.5% | [5] 18.4% | [6] 44.5%

CCOC(=O)c1nnc(-c2ccccc2)nc1Cl
inactive: [1] -2.55% | [2] 3.45% | [3] 0.15% | [4] -12.9% | [5] 3.7% | [6] 4%

O=C(Nc1ccc(Cl)cc1)P(=O)(O)c1ccccc1
inactive: [1] -11.8% | [2] -0.95% | [3] -23.1% | [4] -26.8% | [5] -16.8% | [6] 18.1%

C=C(C)CCCC(C)C(O)C=O (configuration not stated)
inactive: [1] -8.85% | [2] 1.15% | [3] 1.55% | [4] 1.75% | [5] -5.35% | [6] -12.7%

O=C(NCCNCCNC(=O)C(F)(F)F)C(F)(F)F
inactive: [1] -9.75% | [2] -16.9% | [3] -4.4% | [4] 12.8% | [5] -1.5% | [6] -41.6%

COc1c2c(cc3c1C(=O)Cc1ccc4c(c1CN(C)CC3)OCO4)OCO2
inactive: [1] 7.15% | [2] -3.4% | [3] -1.15% | [4] 24.4% | [5] 8.95% | [6] 7.25%

Nc1nc(Sc2ccc([N+](=O)[O-])c3nonc23)c2[nH]cnc2n1
inactive: [1] 17.1% | [2] 7.25% | [3] -20.4% | [4] 17.2% | [5] 29.1% | [6] 34.6%

CC(=O)CSCc1ccccn1
inactive: [1] 5.05% | [2] 15% | [3] -18.6% | [4] 10.2% | [5] 22.6% | [6] -1.9%

CC1=C(CCC(C)CO)OC2CC3C4CCC5CC(O)CCC5(C)C4CCC3(C)C12 (configuration not stated)
inactive: [1] -4.5% | [2] -22.6% | [3] -24.7% | [4] -1.9% | [5] -21.1% | [6] -16.4%

COCCOCOC(C)(C)CCCCl
inactive: [1] 11.3% | [2] 24% | [3] 21.9% | [4] -5.2% | [5] -2.1% | [6] -20%

CCOC(=O)/C(=N/O)c1ccccn1
inactive: [1] 0.4% | [2] -8.65% | [3] -4.35% | [4] 16.2% | [5] -5.35% | [6] -3.8%

O=C1C=CC(=Nc2ccc3c(c2)C(=O)c2cc(F)ccc2-3)O1
inactive: [1] -0.35% | [2] -6.7% | [3] 9.2% | [4] -2.15% | [5] 1.35% | [6] 5.3%

CCC1CN1C(=O)c1cc(C(=O)N2CC2CC)cc(C(=O)N2CC2CC)c1 (configuration not stated)
inactive: [1] 3.2% | [2] 15.7% | [3] 5.5% | [4] 24.3% | [5] -5.75% | [6] 20%

NC1=C(O)C(=O)C(c2ccccc2)O1 (configuration not stated)
inactive: [1] -29.2% | [2] -12.2% | [3] -4.15% | [4] -24.2% | [5] -8.9% | [6] 2.5%

CC1C(c2ccccc2)(N(C)C)CS1(=O)=O (configuration not stated)
inactive: [1] -3.15% | [2] -8.5% | [3] -6.4% | [4] -74.7% | [5] 12.7% | [6] -8.6%

CC(=O)Nc1ccc(F)c(N)c1
inactive: [1] -3.2% | [2] -13.2% | [3] 8.7% | [4] -11.9% | [5] -9.1% | [6] 15.1%

O=C1c2ccccc2C(=O)N1c1cccc2ccccc12
inactive: [1] 51.4% | [2] 8.2% | [3] 26.6% | [4] -19.4% | [5] 55.7% | [6] 62%

NC(=S)N/N=C\c1nccc2ccsc12
inactive: [1] 10.4% | [2] -5.7% | [3] -9.35% | [4] -29.9% | [5] -0.05% | [6] 2.7%

BrCc1cccc2cccc(CBr)c12
inactive: [1] -5.35% | [2] 17.4% | [3] 10.4% | [4] -10.5% | [5] 9.05% | [6] 2.65%

C=NC1CCCCC1
inactive: [1] 0.95% | [2] -3.75% | [3] -10.6% | [4] 2% | [5] 14.7% | [6] 3.75%

C/C(=N\NC(=O)c1ccncc1)c1cccc(Br)c1
inactive: [1] 12% | [2] 13.9% | [3] 5.35% | [4] 6.6% | [5] 5.35% | [6] 11.8%

CCOC(=O)C(N=Nc1ccccc1)C(=O)c1ccccc1 (configuration not stated)
inactive: [1] 23.4% | [2] -2.75% | [3] 50.7% | [4] -22.1% | [5] 38.8% | [6] 28.5%

C=C[C@]1(O)CCC[C@]2(C)C(=O)CCC12C (some centres not stated)
inactive: [1] -2.8% | [2] -21.9% | [3] -19.2% | [4] 10.8% | [5] -22.2% | [6] -31.9%

Cc1ccsc1/C=N/Nc1ncccn1
inactive: [1] 16.1% | [2] 10.7% | [3] 23.4% | [4] 3.7% | [5] 13.9% | [6] 24.1%

O=C[c-]1[c-][c-][c-][c-]1.[Fe+2].[c-]1[c-][c-][cH-][c-]1
inactive: [1] 44% | [2] 58.5% | [3] 57.8% | [4] 49% | [5] 51.6% | [6] 14%

[Br][Pt+2][Br].[NH-]c1ccc(F)cc1.[NH-]c1ccc(F)cc1
inactive: [1] 34.9% | [2] 9.2% | [3] 5.4% | [4] -8.3% | [5] -4.75% | [6] 24.9%

CN(C)CCC(C(=O)C(C)(C)C)c1ccccn1 (configuration not stated)
inactive: [1] -7.2% | [2] -9.2% | [3] -5.65% | [4] -19.4% | [5] -16.9% | [6] -0.6%
